JMJD2A Tudor: qHTS Assay for Inhibitors of JMJD2A-Tudor Domain; AID 504339, 2011; Lysine-specific demethylase 4A (Homo sapiens), O75164; Potency, µM (highest dose often 114 µM), most hits filed as inhibitors; actives 4.4% (n = 390,000); AlphaScreen JMJD2A-Tudor / H3K4me3 peptide binding; also: nearly all actives have a fitted effect of over 50% in size
Target sequence (O75164 whole entry, looked up, the tested form may be a part): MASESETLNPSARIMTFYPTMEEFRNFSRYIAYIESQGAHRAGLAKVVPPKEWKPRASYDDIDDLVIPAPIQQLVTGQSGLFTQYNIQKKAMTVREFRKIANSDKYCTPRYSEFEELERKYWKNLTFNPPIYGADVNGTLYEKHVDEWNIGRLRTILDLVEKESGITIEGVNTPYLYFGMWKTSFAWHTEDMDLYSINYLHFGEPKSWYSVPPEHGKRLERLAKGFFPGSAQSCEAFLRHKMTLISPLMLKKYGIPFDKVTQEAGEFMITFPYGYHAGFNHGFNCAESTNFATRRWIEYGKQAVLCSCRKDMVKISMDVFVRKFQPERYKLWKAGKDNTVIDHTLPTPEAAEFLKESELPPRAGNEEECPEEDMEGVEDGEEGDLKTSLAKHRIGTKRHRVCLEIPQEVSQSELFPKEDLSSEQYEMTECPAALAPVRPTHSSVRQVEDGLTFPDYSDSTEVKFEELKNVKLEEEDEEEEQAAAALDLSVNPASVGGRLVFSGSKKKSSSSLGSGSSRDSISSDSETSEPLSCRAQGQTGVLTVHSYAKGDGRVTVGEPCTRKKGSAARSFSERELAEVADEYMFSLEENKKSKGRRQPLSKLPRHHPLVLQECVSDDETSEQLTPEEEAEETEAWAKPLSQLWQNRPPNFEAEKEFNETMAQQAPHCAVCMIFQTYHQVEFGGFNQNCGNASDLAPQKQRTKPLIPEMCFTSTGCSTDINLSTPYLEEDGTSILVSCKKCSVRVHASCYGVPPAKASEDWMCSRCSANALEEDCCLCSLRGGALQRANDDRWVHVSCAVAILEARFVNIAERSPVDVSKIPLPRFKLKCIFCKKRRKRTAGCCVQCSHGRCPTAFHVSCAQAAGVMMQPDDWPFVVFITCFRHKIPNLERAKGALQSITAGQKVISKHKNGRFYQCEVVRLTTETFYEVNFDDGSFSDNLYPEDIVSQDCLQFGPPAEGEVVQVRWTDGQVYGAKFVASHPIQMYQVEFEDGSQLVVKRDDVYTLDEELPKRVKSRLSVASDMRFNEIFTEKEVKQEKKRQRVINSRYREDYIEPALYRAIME
HP1b binding inh: HTS for Inhibitors of HP1-beta Chromodomain Interactions with Methylated Histone Tails; AlphaScreen HP1-beta / biotin-H3K9me3 peptide binding; Potency, µM (titrated, usually from 114 µM), actives largely listed as inhibitors; actives 0.56% (n = 390,000); also: nearly all actives have a fitted effect of over 70% in size
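Compound inhibition of the preformed complex between 50 nM HP1-beta and 50 nM biotinylated H3K9me3 peptide was read by AlphaScreen. Buffer was PBS pH 7.4 with 0.01% Tween-20. Incubations ran 30 min at room temperature, with 10 ug/mL donor/acceptor beads.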
L3MBTL1 block: qHTS Assay for the Inhibitors of L3MBTL1; Lethal(3)malignant brain tumor-like protein 1 (Homo sapiens), Q9Y468; AlphaScreen L3MBTL1–H3K9me1 peptide binding; Potency, µM (doses to about 57.1 µM), usual class: inhibitors; actives 0.66% (n = 230,000); AID 485360, 2010; also: nearly all actives have a fitted effect of over 60% in size
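Displacement of a biotinylated histone H3(1-15) peptide monomethylated at Lys9 (75 nM) from L3MBTL1 (50 nM) was measured by AlphaScreen after a 30 min room-temperature compound incubation; cefsulodin titration served as intraplate control.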
BAZ2B block: qHTS Assay for Inhibitors of BAZ2B | actives 4.4% (n = 360,000) | AID 504333, 2011 | Potency, µM (series often up to 114 µM), most hits filed as inhibitors | Bromodomain adjacent to zinc finger domain protein 2B (Homo sapiens), Q9UIF8 | AlphaScreen BAZ2B-H3K14Ac peptide displacement; also: nearly all actives have a fitted effect of over 60% in size
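BAZ2B 50 nM plus b-H3(5-23)K14Ac 50 nM, PBS pH 7.4/0.01% Tween-20, 30 min RT; compound added (max 110 uM), 30 min RT; streptavidin donor/Ni-chelate acceptor beads 10 ug/mL final, 20 min dark; AlphaScreen read.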
G9a inh: qHTS Assay for Inhibitors of Histone Lysine Methyltransferase G9a. G9a H3K9 monomethylation, AlphaScreen, 2 h. actives 8.8% (n = 350,000). Potency, µM (top dose mostly 102 µM), most hits filed as inhibitors; also: nearly all actives have a fitted effect of over 75% in size
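Methyltransferase reactions run at room temperature for 2 h (20 nM enzyme, 500 nM biotin-H3K9 peptide, 20 uM SAM) after a 15 min compound preincubation; product detected by AlphaScreen beads and anti-H3K9me1 antibody.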
Large screens that a line does not name were inactive. Most compounds without a hit are left out; they make up all but 11% or so of the library. Calls follow the shape of the dose curve; as a rule, active = well fitted inhibition curve with a large enough effect; inconclusive = small, poorly fitted or top-dose-only effect; inactive = no such curve, though single readings can be large or run the other way.

C[n+]1ccccc1/C=C/c1ccc2ncccc2c1	BAZ2B block inconclusive (no result: G9a inh)
Cc1ccc(C2=Nc3ccccc3N(CC(=O)Nc3ccccc3F)C(=O)C2)cc1C	none (no result: L3MBTL1 block)
Cc1[nH]c2ccccc2c1/C=N/NC(=O)CCC(=O)NCc1ccccc1	JMJD2A Tudor 11µM
Cc1ccccc1CN1C(=O)CS/C1=N/N=C/c1ccco1	BAZ2B block inconclusive, G9a inh 40µM (no result: L3MBTL1 block)
CCOc1ccc2nc(NC(=O)Nc3cccs3)sc2c1	JMJD2A Tudor inconclusive, G9a inh 45µM
O=C(CC1CCCC1)Nc1cc(S(=O)(=O)N2CCOCC2)ccc1O	HP1b binding inh inconclusive, G9a inh inconclusive
Oc1ccc(O)c2c1C1c3ccccc3C2c2ccccc21	BAZ2B block 39.8µM, G9a inh 3.55µM (no result: JMJD2A Tudor, HP1b binding inh)
CC(C(=O)Nc1ccc(C(=O)O)cc1)N1C(=O)c2ccccc2C1=O (centres undefined)	none
CCOc1ccc(NC(=S)NC(=O)/C=C/c2ccc(OC)c(OC)c2)c([N+](=O)[O-])c1	JMJD2A Tudor inconclusive, G9a inh 50.1µM
Cc1cc2c(s1)c1cnn(Cc3cccc(Cn4ncc5c6sc(C)cc6n(C)c5c4=O)c3F)c(=O)c1n2C	none (no result: HP1b binding inh, L3MBTL1 block, BAZ2B block, G9a inh)
CCCc1cc(=O)[nH]c(SCC(=O)NC)n1	none
O=C(NCCCO)c1ccc2nc(-c3ccco3)c(-c3ccco3)nc2c1	JMJD2A Tudor 50µM, HP1b binding inh inconclusive, L3MBTL1 block 28µM, BAZ2B block 50µM, G9a inh 7.1µM
COc1ccc(C(=O)CCN2CCCC(C)C2)cc1 (centres undefined)	G9a inh 25.1µM (no result: L3MBTL1 block)
COc1cccc(CC(=O)NCc2ccc3c(c2)CCN3C(C)=O)c1	none (no result: L3MBTL1 block)
COc1ccc(C2Nc3ccc(NC(=O)CO)cc3C(=O)N2Cc2cccc(Cl)c2)cc1COc1ccc(NC(C)=O)cc1 (centres undefined)	JMJD2A Tudor 56µM (no result: L3MBTL1 block, BAZ2B block, G9a inh)
CN(CC(=O)NCc1ccc(Cl)cc1)S(=O)(=O)c1cccc2cccnc12	none (no result: L3MBTL1 block)
CN1CCc2c(sc(/N=C/c3c[nH]c4ccccc34)c2C(N)=O)C1	JMJD2A Tudor inconclusive, G9a inh 45µM
COCCNC(=O)c1cccc(OC2CCN(C(C)COc3ccccc3)CC2)c1 (centres undefined)	none
C(=N\N(c1ccccc1)c1ccccc1)/c1ccc2c(c1)OCO2	none
COc1ccc(NC(=O)CSc2nc(-c3ccco3)cc(C(F)(F)F)n2)cc1Cl	none (no result: L3MBTL1 block)
CC(C)C1N(C(=O)N2CCOCC2)CCN1S(=O)(=O)c1ccccc1 (centres undefined)	none (no result: L3MBTL1 block)
O=C(CCN=C1NS(=O)(=O)c2ccccc21)OCC(=O)c1ccccc1Cl	G9a inh 56µM
CCOC(=O)C1CCN(Cc2cn[nH]c2-c2ccccc2)CC1	JMJD2A Tudor 3.16µM, HP1b binding inh inconclusive, BAZ2B block inconclusive, G9a inh 7.94µM
COc1cc(/C=N/NC(=O)c2ccccc2O)ccc1OCC(=O)Nc1ccccc1	BAZ2B block 79µM
CCOc1cc(/C=N/n2c(C)nc3ccccc3c2=O)ccc1O	none (no result: L3MBTL1 block)
COc1ccc(CN2CCC(N3CC(C)OC(C)C3)CC2)c(OC)c1 (centres undefined)	JMJD2A Tudor 0.794µM, HP1b binding inh 39.8µM, BAZ2B block 31.6µM, G9a inh 8.91µM (no result: L3MBTL1 block)
COc1ccc(NC(=O)Cn2cnc3c(oc4ccccc43)c2=O)cc1OC	none (no result: L3MBTL1 block)
Cc1ccc(CN(C(=O)c2cccs2)C2CCS(=O)(=O)C2)cc1 (centres undefined)	none (no result: L3MBTL1 block)
COc1ccc(N2CCN(C(=O)c3cn(CC4CCCCC4)nn3)CC2)cc1	JMJD2A Tudor inconclusive, BAZ2B block inconclusive, G9a inh 35µM (no result: L3MBTL1 block)
Cc1cc(Nc2ccccc2F)n2nc(Cc3ccc(Cl)cc3)nc2n1	none (no result: L3MBTL1 block)
COc1ccc(/C=C/C(=O)NC(=S)NNC(=O)Cc2cccs2)cc1	G9a inh 32µM (no result: L3MBTL1 block)
Cc1ccccc1N1C(=O)CC(N(O)c2ccccc2)C1=O (centres undefined)	G9a inh inconclusive

Screening data from PubChem BioAssay.
